Results on two compounds are retold here after PubChem BioAssay (NCATS).

Inconclusive results are not listed. The source made the active and inactive calls. Unless noted, calls follow the shape of the dose curve; as a rule, active = well fitted curve in the direction sought with a large enough effect; inconclusive = small, poorly fitted or top-dose-only effect, or another doubt; inactive = no such curve, though single readings can be large; an effect the other way counts as inactive or inconclusive.

The subject of test [1] is Zika virus NS2B-NS3 protease (unlinked complex). In words: Primary screen GU Rhodamine qHTS for Zika virus inhibitors: Unlinked NS2B-NS3 protease assay (AID 1347159). Also: nearly all actives have a fitted effect of over 60% in size. The method in brief: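 Noncovalent NS2B hydrophilic domain/NS3 protease complex (25 nM final) in 10 mM Tris-HCl pH 8.0, 0.01% Tween 20, preincubated 15 min with compounds (up to 114 microM), then 1.5 microM Rhodamine110 substrate. Fluorescence change over 15 min fitted to 4-parameter Hill.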
Background: In qHTS, concentration-response curves come from the screen itself.

The subject of test [2] is Zika virus NS2B-NS3 protease (linked construct). Briefly: Primary screen NINDS Rhodamine qHTS for Zika virus inhibitors (AID 1347160). Also: nearly all actives have a fitted effect of over 55% in size. The method in brief: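 Purified NS2B-NS3 protease with the NS2B hydrophilic domain joined by a flexible linker (25 nM) in 10 mM Tris-HCl pH 8.0, 0.01% Tween 20, preincubated 15 min at RT with compound; Rhodamine110 peptide substrate 1.5 µM; fluorescence change over 15 min; 4-parameter Hill fit.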

Test [3] deals with Calcium and integrin-binding protein 1 (Homo sapiens) (UniProt Q99828). In words: Primary qHTS for Identification of Calcium Integrin Binding Protein 1 (CIB1) Competitor (AID 1508620).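 Also: GST tagged CIB1 binding a fluorescein labelled alphaIIb integrin peptide tracer; top concentration of the series differs between compounds.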 The gist of the method:
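Fluorescence polarization competition: CIB1-GST (1 uM final) preincubated with compound 15 min at room temperature, then FITC-labeled alphaIIb peptide (100 nM final) added for another 15 min. Polarization read at Ex 480/Em 540.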

For test [4], the target named is Cytochrome P450 2D6 (Homo sapiens) (UniProt P10635). Briefly: Cytochrome P450 family 2 subfamily D member 6 (CYP2D6) small molecule antagonists: luciferase biochemical (cell-free) qHTS assay (AID 1645840; active = well fitted curve in the direction sought with a large enough effect in the repeat runs; an effect the other way counts as inactive or inconclusive; also: potency is read from the fitted curve at half-maximal effect; nearly all actives have a fitted effect of over 55% in size). The gist of the method: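 P450-Glo luminescent screen: recombinant CYP2D6 enzyme–proluciferin substrate mix preincubated with compound 10 min at room temperature, then NADPH regeneration added for 1 h at room temperature. Detection reagent added for 20 min; luciferin light read as relative luminescence units.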

Test [5] deals with Cytochrome P450 2C9 (Homo sapiens) (UniProt P11712). In words: Cytochrome P450 family 2 subfamily C member 9 (CYP2C9) small molecule antagonists: luciferase biochemical (cell-free) qHTS assay (AID 1645842; active = well fitted curve in the direction sought with a large enough effect in the repeat runs; an effect the other way counts as inactive or inconclusive; also: nearly all actives have a fitted effect of over 55% in size; also: potency is read from the fitted curve at half-maximal effect). The method in brief:
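Luminescence, after 20 min with luciferin detection reagent, reflected CYP2C9 turnover during a 1 h NADPH-driven reaction at 37C. Enzyme-substrate mix contained 0.4% bovine serum albumin and was preincubated with compound 10 min at room temperature.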

In test [6] the target is Phospholipid hydroperoxide glutathione peroxidase GPX4 (Homo sapiens) (UniProt P36969). In words: Primary qHTS Assay for Inhibitors of Recombinant Selenoprotein Glutathione Peroxidase 4 (GPX4) (AID 1845192). Also: nearly all actives have a fitted effect of over 65% in size. The gist of the method:
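GR-coupled readout: 100 nM GR, 1 mM GSH, 0.5 mM NADPH; NADPH fluorescence (ex 340/em 450 nm) read at t=0 and after 15 min RT. GPX4 200 nM, preincubated 30 min with compound; substrate 0.5 mM CHP.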

For test [7], the target named is Luciferin 4-monooxygenase (Photinus pyralis) (UniProt P08659). Briefly: Primary firefly luciferase (FLuc) qHTS assay for identification of artifact compounds. (AID 1845220). Also: nearly all actives have a fitted effect of over 60% in size. The settings on record: outcome: dose series up to 54.1 µM unless noted. The method in brief:
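Reaction readout was CCD-imaged luminescence, taken 5 min after adding 10 nM purified firefly enzyme to compound-treated wells holding 10 uM luciferin and ATP in pH 7.6 buffer.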

A short description of test [8]: Primary fluorescence-based thiol-reactive (MSTI) qHTS assay for identification of artifact compounds. (AID 1845221).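 Also: thiol-reactive compounds lower the probe fluorescence signal; nearly all actives have a fitted effect of over 65% in size.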 The method in brief:
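First, 4 uM MSTI in 2% DMSO/PBS pH 7.4 was dispensed; next, compounds were added; then plates sat 1 h at room temperature without light. Finally, emission at 598 nm was recorded.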

Test [9] relates to Nanoluciferase (engineered Oplophorus gracilirostris luciferase). Briefly: Primary Nanoluciferase (NLuc) qHTS assay for identification of artifact compounds. (AID 1845222).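 Also: NLuc secreted into diluted conditioned medium of S16 cells.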 The gist of the method: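 Concentration-response data were obtained by luminescence after 5 min with Nano-Glo substrate at 1:100. The enzyme was diluted S16 NLuc-expressing cell medium, preincubated with compound for 15 min at RT. Curves were fitted with a 4-parameter Hill model.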

Test [10] in a line: Primary redox qHTS assay for identification of artifact compounds. (AID 1845223). The gist of the method: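 Amplex Red (25 uM) and HRP (250 mU/mL) in HBSS, with compounds for 15 min, then 250 uM DTT for 30 min, room temperature, dark. Fluorescence 525/598 nm read; normalized to DMSO and 10 uM DA3003; Hill fit.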
A further test concerns C33A. Briefly: Primary qHTS to identify gynecologic anti-cancer compounds using libraries of approved drugs and bioactive compounds (AID 1345084). Also: nearly all actives have a fitted effect of over 55% in size. As to conditions: Gynecologic cancer cell panel viability, ATPlite luminescence, 48 h; series mostly up to 57.5 µM. The gist of the method:
(§1)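 48 h compound exposure at 37 C, 5% CO2; five-point qHTS. ATPlite luminescence readout of cell ATP.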

The subject of a further test is CAOV3. The test is described as above. The settings on record: Gynecologic cancer cell panel viability, ATPlite luminescence, 48 h; series mostly up to 57.5 µM. The gist of the method: as §1
Background: In ATP-based viability assays light output follows the ATP content of the culture.

The next test relates to CASKI. The test is described as above. The settings on record: Gynecologic cancer cell panel viability, ATPlite luminescence, 48 h; series mostly up to 57.5 µM. The gist of the method:
as §1

Another test concerns Es-2. Described as above. The settings on record: Gynecologic cancer cell panel viability, ATPlite luminescence, 48 h; series mostly up to 57.5 µM. The gist of the method: as §1
A further test has as its system Hek293T. Described as above. As to conditions: Gynecologic cancer cell panel viability, ATPlite luminescence, 48 h, control line for the selectivity index; series mostly up to 57.5 µM. The method in brief:
as §1

A further test concerns JEG-3. The description is as above. As to conditions: Gynecologic cancer cell panel viability, ATPlite luminescence, 48 h; series mostly up to 57.5 µM. The gist of the method:
as §1

The next test deals with OV90. The description is as above. As to conditions: Gynecologic cancer cell panel viability, ATPlite luminescence, 48 h; series mostly up to 57.5 µM. The method in brief:
as §1

Another test has as its system PA-1. The description is as above. As to conditions: Gynecologic cancer cell panel viability, ATPlite luminescence, 48 h; series mostly up to 57.5 µM. The gist of the method: as §1
Another test deals with SKOV3. The description is as above. As to conditions: Gynecologic cancer cell panel viability, ATPlite luminescence, 48 h; series mostly up to 57.5 µM. The method in brief:
as §1

The next test relates to Tov-21-G. Described as above. The settings on record: Gynecologic cancer cell panel viability, ATPlite luminescence, 48 h; series mostly up to 57.5 µM. The gist of the method:
as §1

For a further test, the system named is Tov112D. Described as above. The settings on record: Gynecologic cancer cell panel viability, ATPlite luminescence, 48 h; series mostly up to 57.5 µM. The gist of the method:
as §1

The nature of test [11]: Primary qHTS for inhibitors of nuclear receptor binding SET domain protein 2 (NSD2) in an isogenic RCH-ACV NSD2 p.E1099K mutant (9B) (AID 1645876). Also: potency is read from the fitted curve at half-maximal effect; nearly all actives have a fitted effect of over 70% in size.
Test [12] in a line: Primary qHTS for inhibitors of nuclear receptor binding SET domain protein 2 (NSD2) in an RCH-ACV wild type WT cells (2C) (AID 1645877). Also: potency is read from the fitted curve at half-maximal effect; nearly all actives have a fitted effect of over 70% in size.
For test [13], the target named is Glutathione peroxidase 1 (Homo sapiens) (UniProt P07203). Briefly: Primary qHTS Assay for Inhibitors of Recombinant Selenoprotein Glutathione Peroxidase 1 (GPX1) (AID 1845191). Also: nearly all actives have a fitted effect of over 65% in size. The gist of the method:
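Recombinant GPX1 (10 nM final) was preincubated with compound for 30 min at room temperature, then reacted with 1 mM GSH, 0.5 mM CHP, 0.5 mM NADPH and 100 nM glutathione reductase; NADPH fluorescence (340/450 nm) was read at 0 and 15 min.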

Another test concerns HeLa. Briefly: Primary qHTS to identify gynecologic anti-cancer compounds using libraries of approved drugs and bioactive compounds (AID 1345084). Also: nearly all actives have a fitted effect of over 55% in size. As to conditions: Gynecologic cancer cell panel viability, ATPlite luminescence, 48 h; series mostly up to 57.5 µM. The method in brief: as §1

Phospholipid hydroperoxide glutathione peroxidase GPX4 (Homo sapiens), sequence (P36969 whole entry, looked up): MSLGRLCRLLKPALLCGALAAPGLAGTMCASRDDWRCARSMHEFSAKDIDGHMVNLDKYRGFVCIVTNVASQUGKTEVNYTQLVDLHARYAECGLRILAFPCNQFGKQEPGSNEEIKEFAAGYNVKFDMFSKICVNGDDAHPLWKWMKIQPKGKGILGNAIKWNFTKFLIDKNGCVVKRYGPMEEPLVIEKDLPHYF
Calcium and integrin-binding protein 1 (Homo sapiens), sequence (Q99828 whole entry, looked up): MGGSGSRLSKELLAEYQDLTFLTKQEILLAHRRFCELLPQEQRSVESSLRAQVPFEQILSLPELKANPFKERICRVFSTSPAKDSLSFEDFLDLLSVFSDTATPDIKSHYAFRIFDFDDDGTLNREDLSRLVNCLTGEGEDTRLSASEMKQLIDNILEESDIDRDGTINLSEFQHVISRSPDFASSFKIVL
Cytochrome P450 2D6 (Homo sapiens), sequence (P10635 whole entry, looked up): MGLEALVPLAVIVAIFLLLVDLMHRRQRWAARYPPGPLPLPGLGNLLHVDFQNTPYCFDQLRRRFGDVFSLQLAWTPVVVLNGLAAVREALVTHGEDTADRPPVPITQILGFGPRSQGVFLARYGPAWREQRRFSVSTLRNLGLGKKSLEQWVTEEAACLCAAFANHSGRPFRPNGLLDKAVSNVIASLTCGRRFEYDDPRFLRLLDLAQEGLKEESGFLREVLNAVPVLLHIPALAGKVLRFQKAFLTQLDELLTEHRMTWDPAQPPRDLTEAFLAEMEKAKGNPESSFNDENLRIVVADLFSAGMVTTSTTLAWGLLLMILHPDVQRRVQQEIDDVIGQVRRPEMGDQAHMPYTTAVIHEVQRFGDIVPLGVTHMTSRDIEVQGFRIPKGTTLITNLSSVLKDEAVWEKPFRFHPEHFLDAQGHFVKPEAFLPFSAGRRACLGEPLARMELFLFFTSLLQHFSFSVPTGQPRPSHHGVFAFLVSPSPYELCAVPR
Cytochrome P450 2C9 (Homo sapiens), sequence (P11712 whole entry, looked up): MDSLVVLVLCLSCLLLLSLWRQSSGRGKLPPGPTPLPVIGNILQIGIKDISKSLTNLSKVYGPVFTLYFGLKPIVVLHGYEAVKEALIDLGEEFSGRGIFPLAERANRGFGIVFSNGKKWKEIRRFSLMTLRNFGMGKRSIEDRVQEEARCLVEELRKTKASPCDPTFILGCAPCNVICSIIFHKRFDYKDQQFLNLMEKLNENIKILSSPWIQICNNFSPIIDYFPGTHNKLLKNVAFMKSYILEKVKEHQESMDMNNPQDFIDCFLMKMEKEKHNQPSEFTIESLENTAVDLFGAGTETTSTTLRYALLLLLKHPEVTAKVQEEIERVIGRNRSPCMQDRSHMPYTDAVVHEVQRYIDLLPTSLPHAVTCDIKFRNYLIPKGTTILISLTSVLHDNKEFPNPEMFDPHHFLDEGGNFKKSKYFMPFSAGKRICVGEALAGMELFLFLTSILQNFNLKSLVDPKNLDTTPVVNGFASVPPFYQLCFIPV
Glutathione peroxidase 1 (Homo sapiens), sequence (P07203 whole entry, looked up): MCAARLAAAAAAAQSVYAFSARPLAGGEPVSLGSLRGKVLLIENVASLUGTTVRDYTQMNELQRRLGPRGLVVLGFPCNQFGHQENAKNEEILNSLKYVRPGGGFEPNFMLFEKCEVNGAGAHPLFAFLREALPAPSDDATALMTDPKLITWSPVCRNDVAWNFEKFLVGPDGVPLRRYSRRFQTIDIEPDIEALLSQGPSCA

Turning to `FC(F)(F)c1ccc(N2CCNCC2)nc1Cl`, the Potency result in test [1], in test [2], in test [3], in test [5], in test [6] and in test [8] was “inactive” each time. Further, the Potency entry (in test [9]; in test [10]; with C33A; in the test with CAOV3; in the test on CASKI; in the test with Es-2) was “inactive” throughout. The Potency entry with Hek293T, in the test on JEG-3, with OV90, with PA-1, in the test with SKOV3 and with Tov-21-G was “inactive” in each case. In the test on Tov112D, the Potency result was “inactive”. Further, the Potency in [4] was 15.1 µM (active). The outcome in test [7] was inactive.

Take `CN(C(=O)CN1C(=O)COc2cc(Cl)c(Cl)cc21)[C@@H](CN1CCCC1)c1ccc(-c2cccc(C(N)=O)c2)cc1`: the Potency result in [2], in [3], in test [13], in [6], in test [9] and in test [10] was “inactive” throughout. The Potency result in the test with HeLa and with Tov-21-G was “inactive” in each case. For the same compound, the Potency was 16.9 µM (active) in [4], 13.5 µM (active) in [5], 8.17 µM (active) in test [11] and 7.28 µM (active) in test [12]. The call in test [7] was inactive.
